CYP2C9 activ = increases human cytochrome P450 2C9 activity. activation factor at 5 µM. 96,000 tested, 1.4% active. recombinant CYP2C9, luciferin-H conversion, luminescence; stronger effect = higher value; factor 1 = untreated enzyme, 0 = blocked;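 active = activation factor of 2 or more for CYP2C9 at a 5 µM dose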;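 also: 0 = sulfaphenazole-blocked wells and 1 = vehicle-only wells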
CYP2C19 activ = activators of human cytochrome P450 2C19; recombinant CYP2C19, luciferin-H EGE luminescence; stronger effect = higher value; 0 = fully inhibited enzyme, 1 = untreated enzyme; activation factor at 5 µM; 96,000 tested, under 10 active; AID 1025;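 active = activation factor of at least 2 at 5 µM in the primary screen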;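 also: 0 = wells with 2.5 mM tranylcypromine and 1 = vehicle-only wells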
Target sequence (P33261 whole entry, looked up): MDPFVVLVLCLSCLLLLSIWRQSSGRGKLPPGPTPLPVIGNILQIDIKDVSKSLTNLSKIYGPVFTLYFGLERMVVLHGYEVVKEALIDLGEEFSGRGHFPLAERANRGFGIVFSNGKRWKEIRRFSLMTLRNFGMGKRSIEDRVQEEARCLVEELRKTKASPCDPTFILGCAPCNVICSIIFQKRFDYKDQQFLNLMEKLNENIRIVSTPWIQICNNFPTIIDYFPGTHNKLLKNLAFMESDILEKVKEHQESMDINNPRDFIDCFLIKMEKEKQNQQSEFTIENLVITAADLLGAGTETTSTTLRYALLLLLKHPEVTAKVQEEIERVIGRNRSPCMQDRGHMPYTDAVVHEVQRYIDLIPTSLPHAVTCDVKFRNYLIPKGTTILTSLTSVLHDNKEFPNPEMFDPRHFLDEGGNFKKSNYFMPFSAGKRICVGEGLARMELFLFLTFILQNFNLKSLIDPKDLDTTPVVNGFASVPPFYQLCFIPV
CYP2C9 inh = inhibitors of human CYP2C9; 96,000 tested, 20% active; CYP2C9 Supersomes, luciferin-H conversion, luminescence; inhibition, % at 5 µM;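 active = blocking of liver enzyme CYP2C9 beyond about 50% at 5 µM, limit read from the data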
PostGolgi yeast = growth inhibition of a yeast mutant, post-Golgi transport screen. post-Golgi transport phenotypic cell assay. inhibition, % at 10 µM. 98,000 tested, 0.9% active. AID 739;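 also: yeast cells grown in 1536-well plates; yeast grown about 18 h at 30C before absorbance read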
CYP2C19 inhib = blocks human cytochrome P450 2C19; P33261; CYP2C19 Supersomes, luciferin-H EGE luminescence, 30 min; inhibition, % at 5 µM; 96,000 tested, 21% active; AID 778;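 active = CYP2C19 inhibition above a set limit at 5 µM in the primary screen, cut at about 50% in these data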;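 also: plate controls were negative control wells for no effect and 2.5 mM tranylcypromine positive control for full effect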
PostGolgi ctrl = growth of the yeast control strain, post-Golgi counter-screen. efflux-deficient yeast background strain, growth absorbance A615, 16 h. inhibition, % at 10 µM. 98,000 tested, 5% active
* = called active by the depositor; / = no result shown. The list is not random: actives were taken first. Their share in the collection is about 32%. Rule as the data show it, unless noted: active = inhibition above about 30%; inactive = the rest.

SMILES	CYP2C9 activ	CYP2C19 activ	CYP2C9 inh	PostGolgi yeast	CYP2C19 inhib	PostGolgi ctrl
COc1ccc(Nc2ncccc2C(=O)NCc2ccccc2)cc1	0.2	0.2	79*	3	84*	5
O=C(CCCn1c(=O)[nH]c2cc(Cl)ccc2c1=O)NCCC1=CCCCC1	1	1	-4	7	5	6
COc1ccccc1S(=O)(=O)Cc1ccc(C(=O)NC(C)c2ccc3c(c2)OCCO3)o1 (configuration not stated)	0.4	0.5	62*	-3	52*	11
COCCCNC(=O)C12CCC(C)(C(=O)C1)C2(C)C (configuration not stated)	1	1.2	-1	-8	-18	7
CCOC(=O)C1CCN(S(=O)(=O)Cc2ccccc2)CC1	0.3	0.6	69*	3	45	3
COc1cc(CNCc2cccs2)ccc1OCC(N)=O	0.9	1	14	13	2	4
CCN1CCN(CCNC(=O)C2CCCN(Cc3nc(-c4cccc(Cl)c4)oc3C)C2)CC1 (configuration not stated)	0.9	0.8	7	5	16	-1
O=C(Nc1ccccc1N1CCOCC1)C1Cc2ccccc2CN1C(=O)c1ccco1 (configuration not stated)	0.3	0.5	67*	9	51*	4
CS(=O)(=O)N(CC(=O)O)c1cccc(Cl)c1	1	1	-4	10	0	6
CCCN(CCO)Cc1cccc(Cl)c1	1	0.9	-5	-3	7	3
O=c1cc(CSc2nc3ccccc3[nH]2)c2ccccc2[nH]1	0.6	0.7	38	-6	34	7
Cc1ccc(C2C(C#N)=C(N)Oc3n[nH]c(C)c32)cc1 (configuration not stated)	0.9	0.7	9	-1	27	-3
Cc1noc(C)c1S(=O)(=O)Nc1ccc(C(=O)N2CCN(c3cccc(Cl)c3)CC2)cc1	0.2	1.1	79*	18	-6	12
Cc1ccc(C2=NC(C)(C)N=C2SCC(=O)Nc2ccc(Cl)cc2)cc1	0.5	0.6	47	13	39	34*
O=S(=O)(c1ccc(Cl)cc1)N1CCCC1c1nc(-c2ccc(Cl)cc2)no1 (configuration not stated)	/	/	/	18	/	20
Cn1c(Sc2ccc(Cl)cc2)c(C=O)c2ccccc21	0	1	96*	8	4	37*
Cc1ccc(S(=O)(=O)Nc2ccc3nc(N)sc3c2)cc1	0.1	0	95*	3	99*	16
COc1cc(OC)cc(C(=O)NC2CC3CCC(C2)N3Cc2ccco2)c1 (configuration not stated)	1	1	1	4	0	1
O=C(O)c1cccn1Cc1ccccc1F	1.1	1.1	-8	0	-10	2
CCN(CC)CCCN1C(=O)C(=O)/C(=C(/O)c2ccc3c(c2)OCCO3)C1c1ccc(C)o1 (configuration not stated)	1	1	-1	/	4	/
CCOC(=O)C1CCCN(S(=O)(=O)Cc2ccccc2)C1 (configuration not stated)	0.9	0.8	10	1	20	4
CCC(c1nnnn1CC1CCCO1)N(CCN1CCOCC1)Cc1cc2cc(C)ccc2[nH]c1=O (configuration not stated)	1.1	1.1	-12	-19	-14	-3
Cn1c(NCc2ccccc2)nc2c1c(=O)n(Cc1ccc(Br)cc1)c(=O)n2C	0	0.1	97*	2	89*	21
CCN(CC)S(=O)(=O)N1CCC(C(=O)NC2CCCc3ccccc32)CC1 (configuration not stated)	/	/	/	3	/	7
Cc1c(C(=O)N2CCOCC2)sc2ncnc(N3CCc4ccccc4C3)c12	0.3	0.7	65*	5	32	-1
SMILES	CYP2C9 activ	CYP2C19 activ	CYP2C9 inh	PostGolgi yeast	CYP2C19 inhib	PostGolgi ctrl
O=C(Nc1cc(S(=O)(=O)N2CCOCC2)ccc1Cl)C(=O)c1c(-c2ccccc2)cc2ccccn12	0.3	0.5	70*	93*	45	100*
CCN(CC)c1ccc(NC(=O)COC(=O)C23CCC(=O)N2c2ccccc2S3)cc1 (configuration not stated)	0.7	0.9	33	8	8	-4
COC(=O)c1ccc(OCC(=O)c2ccc(O)cc2O)cc1	0.8	0.6	19	0	38	7
O=C(Nc1c(C(=O)N2CCOCC2)cnn1-c1ccccc1Cl)c1ccco1	1.3	1.2	-29	3	-18	20
CC1CN(S(=O)(=O)c2ccc(NC(=O)CCN3C(=O)c4ccccc4C3=O)cc2)CC(C)O1 (configuration not stated)	0.4	1	57*	4	1	-3
COc1ccc(C(=O)Nc2ccc(S(=O)(=O)N3CCOCC3)cc2)cc1OC	0.9	1.1	11	-6	-6	13
O=c1c(Cc2ccc(F)cc2)c(O)ccn1Cc1ccc(Cl)cc1Cl	1.1	1	-7	16	4	-5
COc1cccc(-c2nc(Cc3ccc(OC)c(OC)c3)no2)c1	0.8	0.4	17	0	58*	5
COC(=O)c1ccc(CSc2nc3sc4c(c3c(=O)n2C)CCCC4)o1	0.1	0.2	94*	0	84*	26
COc1ccc(C(=O)Nc2ccccc2C(=O)NCc2ccco2)cc1OC	0.6	0.8	36	2	20	5
CN(C)/C=C(/C#N)C(=O)c1cccc(Oc2ccc(C(C)(C)C)cc2)c1	0.5	0.2	50	3	78*	50*
Cc1nc2ccccc2c2c1C(=O)N(C(C)C)C2=O	1	0.3	3	21	70*	7
CC1(C)NC(=O)NC2(C)NC(=O)NC(C)(C)C12 (configuration not stated)	1.2	1.1	-16	6	-12	4
CSCCC(NC(=O)c1occc1C)C(=O)O (configuration not stated)	1.2	1.2	-24	9	-20	23
O=S(=O)(Cc1ccccc1)N1CCCCC1	1.1	0.6	-10	4	44	2
Cn1c(=O)c2c(nc(SCCCC#N)n2Cc2c(F)cccc2Cl)n(C)c1=O	0.4	0.9	59*	3	14	10
N#Cc1c(N2C(=O)C3C4C=CC(C4)C3C2=O)sc2c1CCC2 (configuration not stated)	0.7	0.4	30	-3	64*	6
COC(=O)[C@H](CCSC)NC(=O)N1CCC(C)CC1	0	0	96*	6	97*	2
COc1ccc(-c2ccc(/C=C3\C(=O)N(c4ccccc4)N=C3c3ccccc3)o2)c([N+](=O)[O-])c1	0.3	0.4	71*	-5	56*	12
Clc1ccccc1CSc1ncccn1	1.3	0.5	-34	-4	53*	9
O=c1[nH]c2ccc(S(=O)(=O)Nc3ccc(-c4nnc5n4CCCCC5)cc3)cc2o1	0.7	0.9	31	0	7	0

Assay outcomes (PubChem)
